Inhibition data for 39 compounds are collected here from PubChem BioAssay.

Active and inactive are the calls of the source. The rule behind the calls is not given here.

For the assay, the target named is Pantothenate synthetase (Mycobacterium tuberculosis (strain ATCC 25618 / H37Rv)) (UniProt P9WIL5). Nature of the assay: Recombinant Mtb pantothenate synthetase (PanC) inhibitors, coupled enzyme, confirmatory (AID 375).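 Note: 0% = full reaction with vehicle and 100% = no enzyme background.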 The settings on record: coupled enzyme assay; at 10 µM, stronger effect = higher value.
Chain of Pantothenate synthetase (Mycobacterium tuberculosis (strain ATCC 25618 / H37Rv)) (P9WIL5 whole entry, looked up): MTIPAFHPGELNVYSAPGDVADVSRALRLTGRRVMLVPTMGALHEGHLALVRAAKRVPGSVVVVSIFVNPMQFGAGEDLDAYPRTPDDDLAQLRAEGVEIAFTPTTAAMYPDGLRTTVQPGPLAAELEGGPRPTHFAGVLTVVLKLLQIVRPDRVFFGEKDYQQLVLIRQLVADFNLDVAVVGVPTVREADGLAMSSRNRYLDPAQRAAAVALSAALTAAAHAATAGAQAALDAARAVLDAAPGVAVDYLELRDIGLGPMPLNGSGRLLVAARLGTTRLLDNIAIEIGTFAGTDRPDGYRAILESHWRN
As to `CC(C)NC(=O)c1ccccc1NC(=O)c1ccccc1N(C)S(C)(=O)=O`, the inhibition (as a rule, how much of the control response was suppressed) was 4% (inactive). Under `Cc1cc(C)nc(N2CCCC(C(=O)Nc3nc4ccc(S(C)(=O)=O)cc4s3)C2)n1` (centres undefined) stands 4% (inactive); under `O=C(CSc1nnc(-c2ccc(Br)o2)n1Cc1ccccc1)c1ccccc1F`, 2% (inactive); under `COc1ccccc1N1CCN(C(=O)CCNS(=O)(=O)c2ccc3c(c2)CCC(=O)N3)CC1`, 0% (inactive).

Take `CC1(C)Cc2ccccc2C(N)=C1C#N`: the inhibition is 5% (inactive).

For the compound `CCOc1ccc(N(CC(=O)NC2CCCCC2)S(=O)(=O)c2c(C)noc2C)cc1`, the inhibition is 0% (inactive). For `CCOC(=O)CSC1=C(C#N)C(=O)NC(c2ccc(OC)c(OC)c2)S1` (centres undefined) the value was 16% (inactive); for `Cc1ccccc1N(C)S(=O)(=O)c1ccc2[nH]cc(C(=O)NCC3CCCO3)c(=O)c2c1` (centres undefined), 10% (inactive); for `O=C(CSc1nc(C2CCCCC2)n(-c2ccccc2)n1)NCCN1C(=O)CSC1=O`, 6% (inactive).

On to `CC(=N\O)/C(CN(C)C)=N/O`, for which the inhibition is 0% (inactive).

As for `COC(=O)CCC(NC(=O)c1cc(-c2ccc3c(c2)OCCO3)oc1C)C(=O)OC` (centres undefined), the inhibition is 0% (inactive).

As for `CN(C)CCOC(c1ccccc1)c1ccccc1`, the inhibition is 0% (inactive). For `CC(C)n1c(CN2CCN(C)CC2)nc2c1c(=O)n(C)c(=O)n2C` the value was 0% (inactive); for `Oc1c(I)cc(I)c2cccnc12`, 2% (inactive); for `COc1ccc(C(=O)CSc2nnc(C3CCCCC3)n2N)c(OC)c1`, 0% (inactive).

As for `CCN(CC)CCOC(=O)c1c(C)oc2ccc(O)cc12`, the inhibition was 0% (inactive). For `CCCc1cc(=O)[nH]c(Nc2ccc(OC)c(Cl)c2)n1` the value was 3% (inactive); for `N#CC(C(=O)Nc1ccc(Cl)c(Cl)c1)=C1Nc2ccccc2N1`, 2% (inactive); for `COC(=O)c1nc2n(n1)C(c1ccc(OC)c(OC)c1)C(C(=O)OC1CCCCC1)=C(C)N2` (centres undefined), 0% (inactive). Take `COc1ccc(-c2c3c(=O)n(C)c(=O)n(C)c3cn2-c2cccc(OC)c2)cc1`: the inhibition is 0% (inactive).

For `CCOC(=O)C1CCN(c2c(NC3CCCCCCC3)c(=O)c2=O)CC1`, the inhibition was 3% (inactive).

`CCOc1ccccc1C(=O)Nn1c(C2CCC2)nc2ccccc2c1=O`: the inhibition was 0% (inactive). Consider `N#Cc1c(N2CCCC2)nc(N)c2c(N)nc(N3CCCC3)cc12`, for which the inhibition is 0% (inactive). In the case of `COc1cccc(C(=O)Nc2cc(NC(=O)c3ccco3)ccc2OC)c1`, the inhibition was 3% (inactive). With `CCCCNC(=O)c1c(C)cc(=O)oc1C`, the inhibition is 9% (inactive). Under `O=C(CN1CCN(Cc2ccc(F)cc2Cl)C1=O)NCCCN1CCOCC1` stands 0% (inactive); under `O=C(C1CCCN(S(=O)(=O)c2ccc(Br)s2)C1)N1CCCCCC1` (centres undefined), 0% (inactive). For `CCn1nnnc1SCC(=O)N1c2ccccc2CCc2ccccc21` the value was 1% (inactive). As for `CCN(CC(=O)Nc1ccc2c(c1)CCC2)Cc1nc2ccccc2c(=O)[nH]1`, the inhibition was 4% (inactive). For `COc1ccc(CNC(=O)CCc2nc(-c3ccccc3F)no2)c(OC)c1`, the inhibition is 0% (inactive). Under `CCOC(=O)c1c(NC(=O)c2cccs2)sc(C)c1C` stands 0% (inactive). For `Cc1sc2ncn3ncnc3c2c1C` the value was 0% (inactive). As for `O=C(Nc1ccc(S(=O)(=O)NC2CCCC2)cc1)c1cnccn1`, the inhibition is 0% (inactive). `COc1ccc(OCC(=O)N2CCN(C(=O)c3cccs3)CC2)cc1`: the inhibition is 5% (inactive). For `Brc1c(NC2=NCCN2)ccc2nccnc12` the value was 0% (inactive); for `CCSCc1nnc(SCC(=O)Nc2cccc(SC)c2)n1C`, 4% (inactive); for `Cc1nc(NC2=NCN(CCCN3CCOCC3)CN2)nc2c(C)cccc12`, 0% (inactive). For `COc1cc(S(=O)(=O)N2CCOCC2)ccc1NC(=O)COC(=O)C12CC3CC(CC(C3)C1)C2`, the inhibition is 1% (inactive). Under `CC(=O)NCCn1c(SCC(=O)NCC2CCCO2)nc2ccccc2c1=O` (centres undefined) stands 0% (inactive).
